Shown are actives, neighbours in structure and some others; about 2.1% of the full set was active somewhere.
TDP-43 yeast inh – rescues yeast growth from TDP-43 toxicity. TDP-43 expressing yeast growth rescue, BacTiter-Glo, 24 h. Potency, µM (top dose mostly 46.1 µM), without a hit: at the top dose growth rescue (activation), actives largely listed as activators. 410,000 compounds, 1.8% hits. AID 652104; further: % of control where 0% means no effect; nearly all actives have a fitted effect of over 50% in size
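In this qHTS, compounds that restore growth of yeast expressing TDP-43 appear as activators. Cells (OD600=0.02, galactose medium, raffinose-pregrown) are incubated with compound 24 hr at 30 deg C and growth is quantified by BacTiter-Glo.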
FUS yeast rescue – FUS proteinopathy suppression in yeast; S. cerevisiae FUS-expressing, growth rescue, OD600, 24 h; Potency, µM (series often up to 76.6 µM), most hits filed as activators; 390,000 compounds, 0.24% hits;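 further: plate controls were DMSO vehicle for no effect and reference control for full effect; nearly all actives have a fitted effect of over 55% in size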
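Absorbance at 600 nm, taken 24hr after compound addition, measured rescue of FUS-yeast growth at 30C. Induction used 2% galactose with seeding at OD 0.005. Controls: CP55940 from 92uM final, DMSO only.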
Abeta yeast res – restores growth of yeast expressing A-beta42 peptide | yeast expressing A-beta42, growth rescue, OD600, 48 h; response scale: 0% DMSO, 100% iron-clioquinol control | Potency, µM (series often up to 46.1 µM), hits mostly activators | 410,000 compounds, 0.063% hits; further: nearly all actives have a fitted effect of over 55% in size
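Growth rescue measured by 600 nm absorbance after 48 h yeast culture at 30 C with compound. Values normalized between DMSO and an equimolar ferric chloride plus clioquinol control.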
aSyn rescue – inhibitors of alpha-synuclein toxicity in yeast; 370,000 compounds, 0.14% hits; AID 652106; Potency, µM (series often up to 46.1 µM), without a hit: at the top dose growth rescue (activation), actives largely listed as activators; Yeast expressing alpha-synuclein, growth rescue, BacTiter-Glo, 24 h; further: % of control where 0% means no effect; nearly all actives have a fitted effect of over 65% in size
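Rescue of yeast growth: cells expressing toxic alpha-synuclein, induced in galactose at OD600 0.02, incubated with compound 24 h at 30 C. ATP luminescence quantified growth; inhibitors of toxicity appear as activators.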
* marks the source's active call; other numbers are inactive results; [ ] = another dose, or the depositor's remark. The call rests on the fitted dose curve; in most records, active means well fitted curve in the direction sought with a large enough effect; inconclusive means small, poorly fitted or top-dose-only effect, or another doubt; inactive means no such curve, though single readings can be large; an effect the other way counts as inactive or inconclusive. Potency means the concentration at half of the fitted maximal effect.

`COc1ccc(OC)c(NC(=O)Nc2ccc(O)c3ccccc23)c1` gave TDP-43 yeast inh -31.9%, FUS yeast rescue 28.2µM*, Abeta yeast res inactive and aSyn rescue -2.5%.
`COc1ccc(-n2cc(C(=O)c3ccccc3O)cn2)cc1` gave TDP-43 yeast inh 12.6µM*, FUS yeast rescue inactive, Abeta yeast res inactive and aSyn rescue -4.7%.
For CC1CC(C)CN(C(=O)C(NS(=O)(=O)c2ccc(Br)s2)c2ccccc2)C1 (configuration not stated) the results were TDP-43 yeast inh 14.1µM*, FUS yeast rescue inactive, Abeta yeast res inactive and aSyn rescue -2.2%.
`COc1cccc(C(C)(O)c2nc(-c3csc4ccccc34)cs2)c1` (configuration not stated) gave TDP-43 yeast inh 35.5µM*, FUS yeast rescue inactive, Abeta yeast res inactive and aSyn rescue -1.3%.
Screening COC(=O)c1sccc1-c1ccc(C(=O)Nc2ccccc2)o1 returned TDP-43 yeast inh 12.6µM*, FUS yeast rescue inactive, Abeta yeast res inactive and aSyn rescue 9.9%.
For CC(C)C[C@H](NC(=O)c1nc[nH]c1C(=O)NC(c1ccccc1)c1ccccc1)C(=O)OC(C)(C)C the results were TDP-43 yeast inh -13.6%, FUS yeast rescue 14.1µM*, Abeta yeast res inactive and aSyn rescue 6.7%.
Cc1oc2c(c1C(=O)NCc1cccnc1)C(=O)c1ccccc1C2=O was read as TDP-43 yeast inh 35.5µM*, FUS yeast rescue inactive, Abeta yeast res inactive and aSyn rescue 11.0%.
Screening COC(=O)CCn1c(C)cc(C(=O)COc2ccccc2C(N)=O)c1C returned TDP-43 yeast inh -11.6%, FUS yeast rescue inactive, Abeta yeast res inactive and aSyn rescue 5.7%.
`Cc1cccc(CCNC(=O)C2CCC(CNS(=O)(=O)c3c(C)cc(C)cc3C)CC2)c1` (configuration not stated) gave TDP-43 yeast inh -17.6%, FUS yeast rescue inactive and Abeta yeast res inactive.
Screening COc1cccc(-c2sc3ccc(OC)cc3c2-c2ccc(OCCN3CCOCC3)cc2)c1 returned TDP-43 yeast inh 35.5µM*, FUS yeast rescue inconclusive, Abeta yeast res inactive and aSyn rescue -44.2%.
For COc1ccccc1-c1cc(C(F)(F)F)nc(S(=O)(=O)CCCC(=O)Nc2cccnc2Cl)n1 the results were TDP-43 yeast inh 12.6µM*, FUS yeast rescue inactive, Abeta yeast res inactive and aSyn rescue -0.1%.
`CCN(CC)S(=O)(=O)c1ccc(Cl)c(NC(=O)COC(=O)C2CCCCC2)c1` gave TDP-43 yeast inh 12.5%, FUS yeast rescue inactive, Abeta yeast res 11.2µM* and aSyn rescue 15.8%.
`O=S(=O)(c1ccccc1F)n1c(CN2CCOCC2)nc2ccccc21` gave FUS yeast rescue inactive.
`CC(C)N(C(=O)[C@H]1C[C@H](CC(=O)NCC23CC4CC(CC(C4)C2)C3)C(=O)N2CCc3c([nH]c4cc(-c5ccco5)ccc34)[C@]12C)C(C)C` gave TDP-43 yeast inh 1.3%, FUS yeast rescue inactive, Abeta yeast res inactive and aSyn rescue -10.4%.
`CN1[C@H](Cc2ccccc2)COc2cccc(F)c2S1(=O)=O` gave FUS yeast rescue inactive.
Clc1ccccc1C1CC(c2ccccc2)=Nc2ccccc2N1 (configuration not stated) was read as TDP-43 yeast inh inconclusive, FUS yeast rescue inactive, Abeta yeast res inactive and aSyn rescue 17.9%.
Screening NS(=O)(=O)c1ccc(CCNC(=O)C2CCN(S(=O)(=O)c3cnc[nH]3)CC2)cc1 returned TDP-43 yeast inh -18.1%, FUS yeast rescue 25.1µM*, Abeta yeast res inactive and aSyn rescue -13.5%.
For CCOC(=O)c1nnc(-c2cccs2)nc1NC(C)C the results were TDP-43 yeast inh 12.6µM*, FUS yeast rescue inactive, Abeta yeast res inactive and aSyn rescue 5.3%.
Cc1ccccc1Cn1cnc2ccccc2c1=O was read as TDP-43 yeast inh inconclusive, FUS yeast rescue inactive, Abeta yeast res inactive and aSyn rescue 4.8%.
CCOC(=O)[C@@]12CCCC3=C1N(CCC3)C(=O)[C@H]2CC(=O)N1CCOCC1 was read as FUS yeast rescue inactive.
For CCC1CCCCN1S(=O)(=O)c1ccc2c(c1)CCCN2C(C)=O (configuration not stated) the results were TDP-43 yeast inh inconclusive, FUS yeast rescue inactive and Abeta yeast res inactive.
For COc1cccc2c1C(=O)/C(=C\c1ccc(N(C)C)cc1)C2 the results were aSyn rescue 0.6%.
Screening Cn1c(SCC(=O)NCCN2CCCCC2)nc2cccnc21 returned FUS yeast rescue inactive.
COc1ccc(CNC(=O)CCSCc2ccccc2C)cc1 was read as TDP-43 yeast inh 7.08µM*, FUS yeast rescue inactive, Abeta yeast res inactive and aSyn rescue 15.6%.
Screening O=C(NC(=S)NNC(=O)c1cnccn1)c1ccc(F)cc1 returned TDP-43 yeast inh -7.0%, FUS yeast rescue inactive, Abeta yeast res inactive and aSyn rescue 11.2µM*.
Screening CCCN1CNc2c(c(=O)[nH]c(=S)n2CCc2ccsc2)C1 returned aSyn rescue -0.8%.
CSc1ccccc1C(=O)NC1CCCN(c2ccc(C(F)(F)F)cn2)C1 (configuration not stated) was read as TDP-43 yeast inh inconclusive, FUS yeast rescue inactive, Abeta yeast res 22.4µM* and aSyn rescue -0.8%.
`COc1ccc(C(O)c2nc(-c3ccc(F)cc3OC)cs2)cc1` (configuration not stated) gave TDP-43 yeast inh 22.4µM*, FUS yeast rescue inactive, Abeta yeast res inconclusive and aSyn rescue 0.0%.
For CC1CC(C)(C)N2C(=O)C3(Nc4ccccc4S3)c3cccc1c32 (configuration not stated) the results were TDP-43 yeast inh -35.1%, FUS yeast rescue inactive, Abeta yeast res inactive and aSyn rescue inconclusive.
CS(=O)(=O)N1CCC(C(=O)NCC2COc3ccccc3O2)CC1 (configuration not stated) was read as FUS yeast rescue inactive.
Screening O=C(N/N=C/c1cccc(Oc2ccccc2)c1)c1ccncc1 returned TDP-43 yeast inh 12.6µM*, FUS yeast rescue inactive, Abeta yeast res inactive and aSyn rescue 17.5%.
Screening COc1ccc(OC)c(CN2C(=O)CSCC2(C)c2nnnn2C2CCCC2)c1 (configuration not stated) returned FUS yeast rescue inactive.
O=C(OCc1cn(Cc2cccc(Cl)c2)nn1)N1CCOCC1 was read as FUS yeast rescue inactive.
